Measured values from PubChem BioAssay AID1159580 (chemical genetic matrix, 2015).
Among all 5,500 compounds or so, about 2,000 (36%) were called active. About 18% were inconclusive and are not listed. No stated cut-off is given here; in the data, active means normalized growth mostly below about 0.91 (no sharp cut-off); inconclusive means no clear call, values can overlap the other calls; inactive means mostly above about 0.92. Some of the results follow.

Assay: chemical genetic growth profiling, strain panel (AID 1159580);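 further: tested at 20 µM; growth read once vehicle control cultures reached saturation at 30 °C; 1 = growth at the plate median or of vehicle wells; lower values mean less growth of the strain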
Details: S. cerevisiae deletion strains, growth OD

Measured: normalized growth

CCOc1ccc(NC(=O)CC(C)O)cc1 (centres undefined)
inactive: locus YHR030C, strain SLT2, hits give low values 1.02 | locus YHR079C, strain IRE1, hits give low values 1.02 | locus YJL095W, strain BCK1, hits give low values 1.02 | locus YJR066W, strain TOR1, hits give low values 0.94 | locus YLR113W, strain HOG1, hits give low values 1.06 | locus YNL183C, strain NPR1, hits give low values 0.939 | locus YOR231W, strain MKK1, hits give low values 1.01 | locus YPL256C, strain CLN2, hits give low values 1.01

O=C(Cc1ccccc1)NO
inactive: locus YAL021C, strain ccr4, hits give low values 0.981 | locus YAL026C, strain drs2, hits give low values 0.983 | locus YAL030W, strain snc1, hits give low values 0.995 | locus YBL061C, strain skt5, hits give low values 0.957 | locus YBR009C, strain hhf1, hits give low values 0.993 | locus YBR023C, strain chs3, hits give low values 0.978 | locus YBR171W, strain sec66, hits give low values 0.96 | locus YBR231C, strain swc5, hits give low values 0.974 | locus YBR279W, strain paf1, hits give low values 0.976 | locus YCL011C, strain gbp2, hits give low values 0.978 | locus YCL016C, strain dcc1, hits give low values 0.96 | locus YCL061C, strain MRC1, hits give low values 0.975 | locus YCL069W, strain vba3, hits give low values 0.979 | locus YCR088W, strain abp1, hits give low values 0.978 | locus YDL005C, strain med2, hits give low values 0.956 | locus YDL040C, strain nat1, hits give low values 0.975 | locus YDR001C, strain nth1, hits give low values 0.972 | locus YDR069C, strain doa4, hits give low values 0.953 | locus YDR137W, strain rgp1, hits give low values 0.976 | locus YDR159W, strain sac3, hits give low values 0.964 | locus YDR195W, strain ref2 0.953 | locus YDR297W, strain sur2, hits give low values 0.987 | locus YDR334W, strain swr1, hits give low values 1.01 | locus YDR335W, strain msn5, hits give low values 0.982 | locus YDR392W, strain spt3, hits give low values 0.993 | locus YEL003W, strain gim4, hits give low values 0.974 | locus YEL037C, strain rad23, hits give low values 0.962 | locus YEL061C, strain CIN8 (second series), hits give low values 0.989 | locus YER015W, strain faa2, hits give low values 0.98 | locus YER016W, strain bim1, hits give low values 0.982 | locus YER111C, strain swi4, hits give low values 0.985 | locus YER155C, strain BEM2 (second series), hits give low values 0.925 | locus YFR010W, strain ubp6, hits give low values 0.983 | locus YGL167C, strain pmr1, hits give low values 0.969 | locus YGL173C, strain kem1, hits give low values 0.979 | locus YGL227W, strain vid30, hits give low values 0.961 | locus YGL240W, strain doc1, hits give low values 0.995 | locus YGL253W, strain hxk2, hits give low values 0.962 | locus YHR013C, strain ard1, hits give low values 0.944 | locus YHR027C, strain rpn1, hits give low values 0.974 | locus YHR142W, strain chs7, hits give low values 0.917 | locus YJL092W, strain hpr5, hits give low values 0.99 | locus YJL095W, strain BCK1 (second series), hits give low values 0.96 | locus YJL115W, strain asf1, hits give low values 0.961 | locus YJL129C, strain trk1, hits give low values 0.954 | locus YJL154C, strain vps35, hits give low values 0.989 | locus YJL164C, strain tpk1, hits give low values 0.977 | locus YJL166W, strain qcr8, hits give low values 0.966 | locus YKL160W, strain elf1, hits give low values 0.944 | locus YKR026C, strain gcn3, hits give low values 0.973 | locus YKR091W, strain srl3, hits give low values 0.973 | locus YLL001W, strain dnm1, hits give low values 0.98 | locus YLL026W, hits give low values 0.97 | locus YLL041C, strain sdh2, hits give low values 0.976 | locus YLR027C, strain aat2, hits give low values 0.973 | locus YLR221C, strain rsa3, hits give low values 0.992 | locus YLR258W, strain gsy2, hits give low values 0.973 | locus YLR262C, strain YPT6 (second series), hits give low values 0.978 | locus YLR320W, strain mms22, hits give low values 0.952 | locus YLR342W, strain FKS1, hits give low values 0.98 | locus YLR357W, strain rsc2, hits give low values 0.938 | locus YLR370C, strain arc18, hits give low values 0.981 | locus YLR384C, strain iki3, hits give low values 0.961 | locus YML120C, strain ndi1, hits give low values 0.981 | locus YMR058W, strain fet3, hits give low values 0.984 | locus YMR125W, strain sto1, hits give low values 0.963 | locus YMR129W, hits give low values 0.973 | locus YMR205C, strain PFK2, hits give low values 0.992 | locus YMR231W, strain pep5, hits give low values 0.975 | locus YNL071W, strain lat1, hits give low values 0.965 | locus YNL209W, strain ssb2, hits give low values 0.984 | locus YNL248C, strain rpa49, hits give low values 0.95 | locus YNL322C, strain KRE1 (second series), hits give low values 0.949 | locus YNR049C, strain mso1, hits give low values 0.983 | locus YOR001W, strain rrp6, hits give low values 1 | locus YOR070C, strain gyp1, hits give low values 0.98 | locus YOR080W, strain dia2, hits give low values 0.94 | locus YOR083W, strain WHI5, hits give low values 0.928 | locus YOR106W, strain vam3, hits give low values 0.939 | locus YOR265W, strain rbl2, hits give low values 0.976 | locus YOR270C, strain vph1, hits give low values 0.936 | locus YOR290C, strain snf2, hits give low values 0.969 | locus YPL051W, strain arl3, hits give low values 0.972 | locus YPL078C, strain atp4, hits give low values 0.97 | locus YPL106C, strain sse1, hits give low values 0.949 | locus YPL240C, strain hsp82, hits give low values 0.963
